# Where “and” joins values, the source holds several entries; their conditions need not be identical. Identical values can stand only once. Like-named read-outs stand apart in the source and are kept apart here.
# Assays:
# [1] = test system: T1, RSK2(Kin.Dom.1-N-terminal); settings: concentration: 1 μM, replicates: in singlicate, n = 1
# T1 construct: gene RPS6KA3
# [2] = test system: T2, RSK2(Kin.Dom.2-C-terminal); settings: concentration: 1 μM, replicates: in singlicate, n = 1
# T2 construct: gene RPS6KA3
# [3] = test system: T3, RSK3(Kin.Dom.1-N-terminal); settings: concentration: 1 μM, replicates: in singlicate, n = 1
# T3 construct: gene RPS6KA2
# [4] = test system: T4, RSK3(Kin.Dom.2-C-terminal); settings: concentration: 1 μM, replicates: in singlicate, n = 1
# T4 construct: gene RPS6KA2
# [5] = test system: T5, RSK4(Kin.Dom.1-N-terminal); settings: concentration: 1 μM, replicates: in singlicate, n = 1
# T5 construct: gene RPS6KA6
# [6] = test system: T6, RSK4(Kin.Dom.2-C-terminal); settings: concentration: 1 μM, replicates: in singlicate, n = 1
# T6 construct: gene RPS6KA6
# [7] = test system: S6K1; settings: concentration: 1 μM, replicates: in singlicate, n = 1
# [8] = test system: SBK1; settings: concentration: 1 μM, replicates: in singlicate, n = 1
# [9] = test system: SGK2; settings: concentration: 1 μM, replicates: in singlicate; n = 1
# [10] = test system: SGK3; settings: concentration: 1 μM, replicates: in singlicate, n = 1
# [11] = test system: SGK; settings: concentration: 1 μM, replicates: in singlicate, n = 1
# [12] = test system: SIK2; settings: concentration: 1 μM, replicates: in singlicate, n = 1
# [13] = test system: SIK; settings: concentration: 1 μM, replicates: in singlicate, n = 1
# [14] = test system: SLK; settings: concentration: 1 μM, replicates: in singlicate, n = 1
# [15] = test system: T7, SNARK; settings: concentration: 1 μM, replicates: in singlicate, n = 1
# T7 construct: gene NUAK2
# [16] = test system: SNRK; settings: concentration: 1 μM, replicates: in singlicate, n = 1
# [17] = test system: SRC; settings: concentration: 1 μM, replicates: in singlicate, n = 1
# [18] = test system: SRMS; settings: concentration: 1 μM, replicates: in singlicate, n = 1
# [19] = test system: SRPK1; settings: concentration: 1 μM, replicates: in singlicate, n = 1
# [20] = test system: SRPK2; settings: concentration: 1 μM, replicates: in singlicate, n = 1
# 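Further: KINOMEscan kinase panel screen.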
compound,measurement,setting,value
Cl.Cl.Cl.Fc1ccc(-c2ncn(C3CCNCC3)c2-c2ccnc(Nc3ccccc3)n2)cc1 [SB-238039],%Inh,[1]; 1 µM,41% and 35%
same,%Inh,[2]; 1 µM,16% and 0%
same,%Inh,[3]; 1 µM,0% and 15%
same,%Inh,[4]; 1 µM,18% and 32%
same,%Inh,[5]; 1 µM,19% and 0%
same,%Inh,[6]; 1 µM,88% and 80%
same,%Inh,[7]; 1 µM,5% and 0%
same,%Inh,[8]; 1 µM,36% and 0%
same,%Inh,[9],2%
same,%Inh,[10]; 1 µM,8% and 12%
same,%Inh,[11]; 1 µM,41% and 0%
same,%Inh,[12]; 1 µM,65% and 46%
same,%Inh,[13]; 1 µM,1% and 4%
same,%Inh,[14]; 1 µM,28% and 0%
same,%Inh,[15]; 1 µM,9% and 0%
same,%Inh,[16]; 1 µM,0% and 10%
same,%Inh,[17]; 1 µM,0% and 4%
same,%Inh,[18]; 1 µM,29% and 0%
same,%Inh,[19]; 1 µM,7% and 0%
same,%Inh,[20]; 1 µM,7% and 0%
NS(=O)(=O)c1cccc(-c2ccc3ncc(N4CCOCC4)nc3c2)c1 [GSK1535721],%Inh,[1],15%
same,%Inh,[2],7%
same,%Inh,[3],0%
same,%Inh,[4],0%
same,%Inh,[5],0%
same,%Inh,[6],0%
same,%Inh,[7],10%
same,%Inh,[8],0%
same,%Inh,[9],0%
same,%Inh,[10],9%
same,%Inh,[11],9%
same,%Inh,[12],0%
same,%Inh,[13],0%
same,%Inh,[14],2%
same,%Inh,[15],1%
same,%Inh,[16],0%
same,%Inh,[17],0%
same,%Inh,[18],6%
same,%Inh,[19],0%
same,%Inh,[20],0%
CN1c2ccc(CNc3ccc(F)cc3)cc2-c2c(cnn2C)S1(=O)=O,%Inh,[1],23%
same,%Inh,[2],41%
same,%Inh,[3],3%
same,%Inh,[4],8%
same,%Inh,[5],5%
same,%Inh,[6],0%
same,%Inh,[7],0%
same,%Inh,[8],0%
same,%Inh,[9],100%
same,%Inh,[10],0%
same,%Inh,[11],0%
same,%Inh,[12],0%
same,%Inh,[13],0%
same,%Inh,[14],0%
same,%Inh,[15],0%
same,%Inh,[16],0%
same,%Inh,[17],0%
same,%Inh,[18],0%
same,%Inh,[19],0%
same,%Inh,[20],21%
COC(=O)Nc1nc2cc(Oc3ccc(NC(=O)Nc4cc(F)ccc4F)cc3)ccc2[nH]1.Cl [GW701424],%Inh,[1],5%
same,%Inh,[2],1%
same,%Inh,[3],8%
same,%Inh,[4],13%
same,%Inh,[5],0%
same,%Inh,[6],18%
same,%Inh,[7],2%
same,%Inh,[8],6%
same,%Inh,[9],0%
same,%Inh,[10],12%
same,%Inh,[11],2%
same,%Inh,[12],0%
same,%Inh,[13],0%
same,%Inh,[14],9%
same,%Inh,[15],0%
same,%Inh,[16],0%
same,%Inh,[17],0%
same,%Inh,[18],0%
same,%Inh,[19],0%
same,%Inh,[20],29%
CN1c2ccc(NCc3ccc(F)cc3)cc2-c2c(cnn2C)S1(=O)=O,%Inh,[1],23%
same,%Inh,[2],31%
same,%Inh,[3],10%
same,%Inh,[4],22%
same,%Inh,[5],0%
same,%Inh,[6],98.7%
same,%Inh,[7],10%
same,%Inh,[8],0%
same,%Inh,[9],18%
same,%Inh,[10],4%
same,%Inh,[11],5%
same,%Inh,[12],11%
same,%Inh,[13],0%
same,%Inh,[14],0%
same,%Inh,[15],0%
same,%Inh,[16],0%
same,%Inh,[17],3%
same,%Inh,[18],0%
same,%Inh,[19],0%
same,%Inh,[20],0%
N#Cc1ccc(-c2cc(-c3c[nH]nc3-c3ccccn3)ccn2)cc1 [GW693028],%Inh,[1],0%
same,%Inh,[2],24%
same,%Inh,[3],0%
same,%Inh,[4],0%
same,%Inh,[5],0%
same,%Inh,[6],28%
same,%Inh,[7],4%
same,%Inh,[8],4%
same,%Inh,[9],0%
same,%Inh,[10],0%
same,%Inh,[11],0%
same,%Inh,[12],0%
same,%Inh,[13],0%
same,%Inh,[14],6%
same,%Inh,[15],0%
same,%Inh,[16],0%
same,%Inh,[17],0%
same,%Inh,[18],0%
same,%Inh,[19],0%
same,%Inh,[20],0%
CCn1cnc2c(N)ncnc21 [GW345098],%Inh,[1],0%
same,%Inh,[2],14%
same,%Inh,[3],0%
same,%Inh,[4],24%
same,%Inh,[5],0%
same,%Inh,[6],26%
same,%Inh,[7],17%
same,%Inh,[8],0%
same,%Inh,[9],22%
same,%Inh,[10],0%
same,%Inh,[11],25%
same,%Inh,[12],2%
same,%Inh,[13],19%
same,%Inh,[14],18%
same,%Inh,[15],0%
same,%Inh,[16],0%
same,%Inh,[17],20%
same,%Inh,[18],12%
same,%Inh,[19],24%
same,%Inh,[20],19%
NCC(NC(=O)c1cc(-c2cn[nH]c2)c(-c2ccnc3[nH]ccc23)s1)c1ccccc1.O=C(O)C(F)(F)F.O=C(O)C(F)(F)F (stereo not drawn) [GSK1325775],%Inh,[1],35%
same,%Inh,[2],6%
same,%Inh,[3],7%
same,%Inh,[4],0%
same,%Inh,[5],21%
same,%Inh,[6],8%
same,%Inh,[7],53%
same,%Inh,[8],84%
same,%Inh,[9],79%
same,%Inh,[10],81%
same,%Inh,[11],74%
same,%Inh,[12],0%
same,%Inh,[13],0%
same,%Inh,[14],0%
same,%Inh,[15],92.2%
same,%Inh,[16],0%
same,%Inh,[17],0%
same,%Inh,[18],0%
same,%Inh,[19],81%
same,%Inh,[20],22%
CNc1ncnc2[nH]ncc12 [SKF-18355],%Inh,[1],46%
same,%Inh,[2],0%
same,%Inh,[3],5%
same,%Inh,[4],22%
same,%Inh,[5],16%
same,%Inh,[6],0%
same,%Inh,[7],24%
same,%Inh,[8],0%
same,%Inh,[9],0%
same,%Inh,[10],0%
same,%Inh,[11],6%
same,%Inh,[12],0%
same,%Inh,[13],0%
same,%Inh,[14],10%
same,%Inh,[15],0%
same,%Inh,[16],0%
same,%Inh,[17],17%
same,%Inh,[18],22%
same,%Inh,[19],0%
same,%Inh,[20],0%
Fc1ccc(-c2ncn(CCCN3CCOCC3)c2-c2cccnc2)cc1 [SB-211743],%Inh,[1],34%
same,%Inh,[2],0%
same,%Inh,[3],0%
same,%Inh,[4],27%
same,%Inh,[5],20%
same,%Inh,[6],0%
same,%Inh,[7],0%
same,%Inh,[8],1%
same,%Inh,[9],0%
same,%Inh,[10],0%
same,%Inh,[11],39%
same,%Inh,[12],5%
same,%Inh,[13],0%
same,%Inh,[14],25%
same,%Inh,[15],0%
same,%Inh,[16],0%
same,%Inh,[17],0%
same,%Inh,[18],27%
same,%Inh,[19],0%
same,%Inh,[20],0%
COc1ccc(Nc2ncc(C#N)c(Nc3ccccc3C(N)=O)n2)cc1N1CCN(C)CC1.Cl [GSK1558669],%Inh,[1],100%
same,%Inh,[2],7%
same,%Inh,[3],99.7%
same,%Inh,[4],11%
same,%Inh,[5],100%
same,%Inh,[6],50%
same,%Inh,[7],99.9%
same,%Inh,[8],93.9%
same,%Inh,[9],58%
same,%Inh,[10],95.3%
same,%Inh,[11],87%
same,%Inh,[12],96.4%
same,%Inh,[13],98.7%
same,%Inh,[14],100%
same,%Inh,[15],99.8%
same,%Inh,[16],85%
same,%Inh,[17],100%
same,%Inh,[18],99.5%
same,%Inh,[19],99.9%
same,%Inh,[20],66%
Cl.Oc1cccc(Nc2ccnc3cc(-c4ccncc4)ccc23)c1 [GW494601],%Inh,[1],12%
same,%Inh,[2],23%
same,%Inh,[3],0%
same,%Inh,[4],0%
same,%Inh,[5],0%
same,%Inh,[6],29%
same,%Inh,[7],0%
same,%Inh,[8],34%
same,%Inh,[9],0%
same,%Inh,[10],3%
same,%Inh,[11],12%
same,%Inh,[12],69%
same,%Inh,[13],72%
same,%Inh,[14],11%
same,%Inh,[15],12%
same,%Inh,[16],0%
same,%Inh,[17],100%
same,%Inh,[18],0%
same,%Inh,[19],46%
same,%Inh,[20],0%
C[C@@H](Oc1cc(-n2cnc3ccc(NC(=O)NC(C)(C)C)cc32)sc1C(N)=O)c1ccccc1Cl [GSK346294],%Inh,[1],0%
same,%Inh,[2],11%
same,%Inh,[3],0%
same,%Inh,[4],9%
same,%Inh,[5],0%
same,%Inh,[6],26%
same,%Inh,[7],0%
same,%Inh,[8],0%
same,%Inh,[9],10%
same,%Inh,[10],19%
same,%Inh,[11],0%
same,%Inh,[12],0%
same,%Inh,[13],0%
same,%Inh,[14],59%
same,%Inh,[15],21%
same,%Inh,[16],0%
same,%Inh,[17],0%
same,%Inh,[18],0%
same,%Inh,[19],20%
same,%Inh,[20],12%
O=C(Nc1n[nH]c2cc(-c3cccc(F)c3)ccc12)C1CC1 [SB-735464],%Inh,[1],0%
same,%Inh,[2],15%
same,%Inh,[3],2%
same,%Inh,[4],0%
same,%Inh,[5],9%
same,%Inh,[6],17%
same,%Inh,[7],49%
same,%Inh,[8],21%
same,%Inh,[9],0%
same,%Inh,[10],13%
same,%Inh,[11],13%
same,%Inh,[12],0%
same,%Inh,[13],0%
same,%Inh,[14],11%
same,%Inh,[15],0%
same,%Inh,[16],0%
same,%Inh,[17],0%
same,%Inh,[18],18%
same,%Inh,[19],36%
same,%Inh,[20],4%
Cc1nnc(-c2ccc3occ(-c4ccc(C(C)O)cc4)c3c2)o1 (stereo not drawn),%Inh,[1],3%
same,%Inh,[2],0%
same,%Inh,[3],0%
same,%Inh,[4],3%
same,%Inh,[5],19%
same,%Inh,[6],7%
same,%Inh,[7],0%
same,%Inh,[8],0%
same,%Inh,[9],0%
same,%Inh,[10],0%
same,%Inh,[11],1%
same,%Inh,[12],18%
same,%Inh,[13],10%
same,%Inh,[14],14%
same,%Inh,[15],2%
same,%Inh,[16],9%
same,%Inh,[17],18%
same,%Inh,[18],2%
same,%Inh,[19],0%
same,%Inh,[20],2%

# From PMC5540273 (PLoS ONE, 2017)
